An excerpt weighted towards active compounds, which were near 0.4% of everything screened.
TRPV1 potentiator = enhances activation of the human vanilloid receptor TRPV1; potentiation, % at 8.33 µM; hit rate 0.02% among 320,000; Q8NER1; TRPV1-expressing cells, Fluo-8 calcium influx, capsaicin EC20 potentiation; in the data active means potentiation above about 80%; inconclusive means between about 30% and that limit; further: 0% is about no effect
Target sequence (Q8NER1 whole entry, looked up): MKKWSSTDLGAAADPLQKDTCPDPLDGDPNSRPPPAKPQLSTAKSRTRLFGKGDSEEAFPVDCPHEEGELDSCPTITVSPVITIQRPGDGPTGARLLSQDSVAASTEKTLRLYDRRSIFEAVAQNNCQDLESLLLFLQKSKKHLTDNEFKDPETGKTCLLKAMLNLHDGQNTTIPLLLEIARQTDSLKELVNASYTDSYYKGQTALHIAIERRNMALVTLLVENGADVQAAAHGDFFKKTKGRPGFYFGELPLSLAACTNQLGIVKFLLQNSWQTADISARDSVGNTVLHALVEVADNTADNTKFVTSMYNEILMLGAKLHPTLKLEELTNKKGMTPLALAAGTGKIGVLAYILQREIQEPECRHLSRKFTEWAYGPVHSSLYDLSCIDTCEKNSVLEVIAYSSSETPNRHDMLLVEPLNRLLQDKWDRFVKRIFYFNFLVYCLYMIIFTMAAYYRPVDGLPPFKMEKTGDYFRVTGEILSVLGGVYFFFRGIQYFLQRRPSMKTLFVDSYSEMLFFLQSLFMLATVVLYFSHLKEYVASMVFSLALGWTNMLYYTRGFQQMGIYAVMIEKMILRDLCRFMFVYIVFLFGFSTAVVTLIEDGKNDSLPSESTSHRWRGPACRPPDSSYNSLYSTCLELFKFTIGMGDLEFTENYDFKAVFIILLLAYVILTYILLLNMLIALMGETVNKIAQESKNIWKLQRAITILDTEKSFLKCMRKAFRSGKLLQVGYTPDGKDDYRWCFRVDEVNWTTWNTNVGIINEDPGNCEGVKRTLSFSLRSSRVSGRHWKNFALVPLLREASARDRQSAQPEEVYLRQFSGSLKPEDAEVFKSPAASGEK
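Fluo-8 calcium influx in TRPV1-expressing cells, kinetic read (ex 480/em 520 nm). Compound added and read 3 min for agonist activity, followed by capsaicin at EC20 final and 2 min further read for enhancement.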
TRPML1 inh = human mucolipin-1 channel inhibition. TRPML1-inducible cells, Ca2+ dye fluorescence, FDSS; active compounds read low; inhibition of EC80 agonist-evoked calcium signal. activity change, negative = inhibition, % (concentration not given with the values). hit rate 0.02% among 390,000. AID 624415; in the data active means activity change below about -50%; inconclusive means between about -30% and that limit;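 further: stimulus is agonist 54-4 at its EC80 concentration; on the % scale 0 is the no-effect control and ±100 the full control effect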
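Calcium fluorescence in TRPML1-DL cells induced overnight with Tet: a 110 s read after compound pin addition, then a 110 s antagonist read after challenge with 54-4 at 4 uM final (EC80).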
TRPML1 agonist = human mucolipin-1 channel agonism; AID 624414; hit rate 0.12% among 410,000; activation, % (no concentration beside the values); TRPML1-expressing cells, Ca2+ dye fluorescence, FDSS; in the data active means activation above about 50%; inconclusive means mostly about 30% to 49%; further: 0% is about no effect
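Tetracycline-induced TRPML1-DL cells are seeded and incubated overnight before loading with a no-wash Ca2+ dye and quencher. Agonist activity is taken from the 110 s fluorescence read following compound pin-transfer on an FDSS, before EC80 54-4 challenge.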
TRPV1 agonist = activates the human vanilloid receptor TRPV1 | AID 540275 | hit rate 0.19% among 320,000 | activation, % at 8.33 µM | Q8NER1 | TRPV1-expressing cells, Fluo-8 calcium influx, agonist mode; in the data active means activation above about 80%; inconclusive means between about 30% and that limit; further: 0% is about no effect
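Fluo-8 calcium influx in TRPV1-expressing cells, kinetic read (ex 480/em 520 nm). Compound added and read 3 min for agonist activity, followed by capsaicin at EC20 final and 2 min further read for enhancement.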
USP1 inh = USP1/UAF1 (human) deubiquitinase inhibition; O94782; recombinant USP1/UAF1, Ub-Rhodamine cleavage fluorescence; Potency, µM (top dose mostly 57.1 µM), without a hit: top-dose activity change, negative = inhibition, hits mostly inhibitors; hit rate 0.23% among 390,000; AID 743255; active means well fitted inhibition curve with a large enough effect; inconclusive means small, poorly fitted or top-dose-only effect; inactive means no such curve, though single readings can be large or run the other way; further: potency means the concentration at half of the fitted maximal effect; on the % scale 0 is the no-effect control and ±100 the full control effect; nearly all actives have a fitted effect of over 60% in size
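High-throughput fluorogenic screen: 1nM USP1/UAF1 complex, Ub-Rho substrate 150nM final, 50mM HEPES pH 7.8 with 0.5mM EDTA, 0.1 mg/ml BSA, 1mM TCEP and 0.01% Tween-20.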
* = called active by the depositor; i = inactive; ? = inconclusive; / = no result shown.

SMILES	TRPV1 potentiator	TRPML1 inh	TRPML1 agonist	TRPV1 agonist	USP1 inh
CCCCN1C(=O)/C(=C/C=C2/CC(C)(C)CN2C)SC1=S	-2.4	-9.5	52.8*	?	22.4µM*
Cc1cccc(N2CCN(C(=O)NCc3noc4ccccc34)CC2)c1C	/	-2.9	2.5	/	-14.1%
COc1ccc(CCN=C(N)NS(=O)(=O)c2ccc(OC)c(OC)c2)cc1OC	3.3	-11.8	0.5	-4.4	-5.8%
COc1cccc2c1C(=O)c1c(O)c3c(c(O)c1C2=O)C[C@@](O)(C(C)=O)C[C@@H]3O[C@H]1C[C@H](N)[C@H](O)[C@H](C)O1	-6.5	-9.4	12.3	5.9	5.62µM*
O=C(O)/C=C\C(=O)Nc1ccc(N2CCN(c3ccc(Cl)cc3)CC2)cc1	-2.5	-6.4	-0.7	0.7	-19.4%
CN1/C(=C\C=C2/SC(=S)N(CC(=O)O)C2=O)C(C)(C)c2ccccc21	-5.0	-13.3	-0.5	?	25.1µM*
COc1ccc(C2CC(=O)N3CN(C4CCCCC4)CSC3=C2C#N)c(OC)c1 (stereo not given)	/	24.4	-0.8	/	2.24µM*
Cc1ccc(C)c(S(=O)(=O)/N=C2\C=C(NS(=O)(=O)c3ccccc3)C(=O)c3ccccc32)c1	9.6	0.9	3.6	-2.9	15.8µM*
CCc1ccc(S(=O)(=O)/N=C2\C=C(NS(=O)(=O)c3ccccc3)C(=O)c3ccccc32)cc1	-11.4	?	2.4	-2.8	25.1µM*
CC(=O)Nc1sc(N/N=C/c2ccc(C)cc2)nc1-c1ccc(C)cc1	0.6	-10.0	-0.3	4.6	-11.5%
COc1ccc(-c2cn3c(C)c(C(=O)N4CCCc5ccccc54)sc3n2)cc1	/	36.0	1.4	/	-21.4%
CC(=O)Nc1sc(/C(C#N)=C/c2ccc(Cl)c(Cl)c2)nc1-c1ccc(C)cc1	7.4	?	75.2*	-5.6	17.4%
O=C(Nc1cccc(-c2ccc(F)cc2)c1)C1CCCN(C(=O)c2cscn2)C1 (stereo not given)	-9.3	-13.4	-0.7	1.0	-20.5%
CC(=O)Nc1ccc(NC2=C/C(=N/S(=O)(=O)c3cccs3)c3ccccc3C2=O)cc1	11.8	2.1	0.3	9.8	15.8µM*
CC(C)(C)Cc1c(-c2ccc(C#N)cc2)nc2c(Cl)cc(C(F)(F)F)cn12	/	-15.4	72.1*	/	/
CC1Cc2cc(/C(O)=C3/C(=O)C(=O)N(CCCn4ccnc4)C3c3cccnc3)ccc2O1 (stereo not given)	4.0	30.8	-0.1	-5.0	-1.3%
O=C1/C(=C/c2ccc(N3CCCC3)cc2)NC(=S)N1C1CC1	-3.6	-8.5	50.1*	?	?
C=CCN1C(=O)/C(=C/C=C2/N(CC)c3ccc(S(=O)(=O)N(C)C)cc3N2CC)SC1=S	1.4	-18.9	0.0	22.9	28.2µM*
CCc1ccc(-n2c(=O)c3ccccc3n3c(=S)[nH]nc23)cc1	6.3	16.5	1.5	-1.8	-5.7%
COc1ccc(N=C2NC(=O)S/C2=C\c2ccc(N(C)C)cc2)cc1	18.2	11.0	21.9	-0.5	25.1µM*
COc1ccc(CC(=O)Nc2cccc(SC)c2)cc1OC	-8.1	2.8	1.2	101.3*	-17.7%
CN1\C(=C/C=C/C=C/C=[N+](C)C)C(C)(C)c2ccccc21	-11.9	4.6	86.3*	?	25.1µM*
CCOC(=O)c1ccc(NC(=O)c2cc3c(s2)CCC3)cc1	-11.9	-1.9	1.0	106.2*	-20.8%
COc1ccc(CC(=O)Nc2ccc(S(=O)(=O)N3CCCC3)cc2)cc1OC	/	-1.6	-0.4	/	-4.8%
Cc1coc2c1C(=O)C(=O)c1c-2ccc2c1CCCC2(C)C	18.8	-4.8	0.1	15.4	?
SMILES	TRPV1 potentiator	TRPML1 inh	TRPML1 agonist	TRPV1 agonist	USP1 inh
CC(=O)C1C(=O)c2c(cccc2[N+](=O)[O-])C1=Nc1ccccc1C (stereo not given)	-12.5	/	/	9.5	/
COc1cc(C(=O)c2ccccc2)c(OC)cc1C(=O)Nc1ccc(O)cc1	-16.3	19.9	1.7	?	-18.3%
Cc1cc(=O)oc2c(C)c(OCC(=O)NCC3CCC(C(=O)O)CC3)ccc12 (stereo not given)	5.3	/	/	0.2	2.9%
Cc1coc2c1C(=O)C(=O)c1c-2ccc2c(C)cccc12	2.4	-20.9	-0.7	1.9	28.2µM*
CN1CCS/C1=C\C=C1/SC(=S)N(CC(=O)O)C1=O	-6.3	-4.2	28.6	6.5	25.1µM*
Cc1ccc(NC2=C/C(=N/S(=O)(=O)c3cccs3)c3ccccc3C2=O)cc1C	-3.6	14.1	0.2	4.6	-6.9%
Cc1nc([N+](=O)[O-])cn1CC(O)c1ccc(-c2ccccc2)cc1 (stereo not given)	-6.2	5.8	-0.8	4.5	-17.7%
CN(C)c1nc(NS(=O)(=O)c2ccc(Cl)cc2)nc(N(C)C)n1	-5.4	-7.8	0.1	-2.2	-2.5%
COCC(=O)OCn1nnc2ccccc2c1=O	20.9	3.6	-0.5	-3.0	-5.2%
CCOC(=O)NNc1ccc2nonc2c1[N+](=O)[O-]	14.8	-7.2	-0.4	-2.5	25.1µM*
COc1ccc(CC(=O)Nc2ccc(S(=O)(=O)N3CCCCC3)cc2)cc1OC	-12.2	-3.4	-0.7	87.9*	-9.8%
O=C(Cc1ccc(Cl)cc1)Nc1ccc(NC(=O)c2cccs2)cc1	-4.1	-18.5	0.2	1.9	-11.3%
COc1cccc(/C=N/Nc2nc(Nc3ccccc3)nc(-n3nc(C)cc3C)n2)c1O	6.9	-52.4*	1.3	0.5	-28.2%
CCN(CC)c1ccc2cc(-c3nc(-c4ccc(OC)cc4)cs3)c(=O)oc2c1	3.3	-26.0	118.4*	?	i
CC(=O)N1CCc2cc(CNC(=O)c3ccccc3Br)ccc21	/	-4.2	1.5	/	?
CCN1/C(=C/c2ccc3cc(C)ccc3[n+]2CC)Sc2cc(C)c(C)cc21	14.1	2.0	16.5	7.0	?
Cc1cc(C)c(S(=O)(=O)/N=C2/C=C(Sc3ncn[nH]3)C(=O)c3ccccc32)cc1C	8.4	39.2	1.5	-4.0	1.26µM*
Cc1cc(C)cc(N=Cc2[nH]c3ccc(Br)c(Cl)c3c2O)c1	-11.0	-7.1	9.5	13.1	-21.9%
CCN1CCN(S(=O)(=O)c2ccc(Cl)c(C(=O)Nc3ccccc3N3CCCCC3)c2)CC1	-8.4	-16.3	100.3*	?	-21.1%
COc1cc2c(cc1OC)C(=O)C(Br)CC2 (stereo not given)	/	2.3	-0.9	/	14.1µM*
CC(C)(C)c1ccc(OCC(=O)O)cc1	-19.8	2.9	0.0	10.6	-15.4%
COC(=O)C(C(C)=O)C1=C/C(=N\S(=O)(=O)c2ccc(C)cc2)c2ccccc2C1=O (stereo not given)	21.9	-5.9	0.1	0.1	-19.8%
CC(=O)c1ccc(-c2ccc(-c3cc(=O)oc4c(C(C)C)ccc(C)c34)cc2)cc1	/	-0.6	64.0*	/	-5.3%
O=C(CNC(=O)c1ccco1)Nc1ccc(OC(F)F)cc1	-16.2	0.7	0.0	-1.1	-11.5%

High-throughput results deposited in PubChem BioAssay by National Center for Advancing Translational Sciences (NCATS).
